Screens as filed in PubChem BioAssay.
Only some compounds are listed: those with a hit (about 1.2% of all), similar ones and a draw of the others.
PrP UTR inh = inhibition of PrP 5' UTR reporter expression | cell-based PrP 5' UTR mRNA reporter, plate reader | inhibition, % (concentration not given with the values) | actives 0.35% (n = 340,000) | AID 488862; in the data active means inhibition above about 52%; further: 0 = median of the neutral control wells
UGM FP inh = blocks M. tuberculosis UGM enzyme. P9WIQ1. purified UGM, fluorescence polarization probe displacement. inhibition, % at 10 µM. actives 0.06% (n = 320,000); in the data active means inhibition above about 10%, passing the limit was not always enough
Target sequence (P9WIQ1 whole entry, looked up): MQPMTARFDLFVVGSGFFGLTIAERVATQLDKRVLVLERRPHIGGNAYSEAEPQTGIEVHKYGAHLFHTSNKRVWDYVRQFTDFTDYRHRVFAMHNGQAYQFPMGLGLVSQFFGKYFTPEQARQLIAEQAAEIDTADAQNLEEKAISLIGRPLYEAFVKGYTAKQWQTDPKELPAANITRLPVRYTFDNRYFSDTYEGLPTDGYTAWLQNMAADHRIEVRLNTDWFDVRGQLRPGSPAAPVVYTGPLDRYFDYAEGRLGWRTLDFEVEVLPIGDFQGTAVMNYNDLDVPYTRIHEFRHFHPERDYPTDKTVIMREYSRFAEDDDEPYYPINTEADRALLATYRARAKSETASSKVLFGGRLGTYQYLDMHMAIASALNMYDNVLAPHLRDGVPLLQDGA
FadD28 binding = blocks FadD28 binding to the bisubstrate probe; fluorescence polarization; AID 588549; actives 0.22% (n = 360,000); inhibition, % at 12.5 µM; in the data active means inhibition above about 8.5%, passing the limit was not always enough
PriA SSB inh = inhibitors of Klebsiella pneumoniae PriA binding to SSB C-terminal tail; AID 1272365; inhibition, % at 33 µM; actives 0.6% (n = 430,000); AlphaScreen SSBct-PriA binding, biotinylated peptide; in the data active means inhibition mostly above about 37%, no sharp cut-off; inactive means mostly below about 20%;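 further: plate controls were negative control peptide for no effect and reference peptide for full effect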
PrPC surface inh = cell surface PrPC inhibition, primary TR-FRET screen; TR-FRET read-out; AID 720596; P04156; inhibition, % at 13.8 µM; actives 0.43% (n = 370,000); in the data active means inhibition above about 24%; further: 0% = median of the test wells and 100% = reference compound wells
Rv3671c protease = Rv3671c (M. tuberculosis) protease inhibition. inhibition, % at 5.96 µM. P9WHR9. actives 0.048% (n = 320,000). AID 2606; in the data active means inhibition above about 38%;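 further: extracellular domain of Rv3671c used as enzyme; 0% = enzyme with DMSO and 100% = no enzyme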
The depositor's hits bear a star; ! = not active in a repeat.

How did O=C(CSc1cccc2cccnc12)c1ccc(-c2ccccc2)cc1 do in these assays?
PriA SSB inh: 33

What do the screens show for `Cc1c(C)c2cccnc2c2ncccc12`?
PrP UTR inh: 59*; UGM FP inh: -1; FadD28 binding: -2; PriA SSB inh: 99*; Rv3671c protease: -13

How did CN(C)S(=O)(=O)c1cccc(NC(=O)CNC2CCCCC2)c1 do in these assays?
PrP UTR inh: -2; UGM FP inh: 1; FadD28 binding: -2; PriA SSB inh: -11; PrPC surface inh: -5; Rv3671c protease: 3

Results for CCOc1ccccc1NC(=O)c1ccc(S(=O)(=O)NCc2ccco2)o1 ?
PriA SSB inh: 3

How did Cc1n(CC(=O)c2ccc(Br)cc2)c2ccccc2[n+]1C do in these assays?
PriA SSB inh: 3

What do the screens show for `c1cc2c(cc1CNc1ccc(N3CCOCC3)cc1)OCO2`?
PrP UTR inh: -65; UGM FP inh: 6; FadD28 binding: -1; PriA SSB inh: 48*; PrPC surface inh: -14; Rv3671c protease: -4

What do the screens show for `O=C1CC(c2ccccc2F)C(=O)N1` (centres undefined)?
PriA SSB inh: 42*

Results for COc1ccc(C(=O)N2CCN(c3nccn3-c3ccc(C)cc3)CC2)c(OC)c1 ?
PriA SSB inh: 38*

What do the screens show for `Oc1cccc(C=NNC(=S)NCCN2CCOCC2)c1O`?
PriA SSB inh: 58*

How did O=C(c1cc(-n2ccnc2)ccn1)N1CCN(c2ccccc2)CC1 do in these assays?
PriA SSB inh: -3

Results for CC(=O)Nc1ccc(NS(=O)(=O)c2ccc(-c3cnc(C4CC4)o3)cc2)cc1 ?
PrP UTR inh: -5; UGM FP inh: 1; FadD28 binding: -3; PriA SSB inh: -3; PrPC surface inh: -6; Rv3671c protease: -3

Results for O=c1cc(CN2CCN(c3ccccc3)CC2)occ1OCc1ccc(C(F)(F)F)cc1 ?
PriA SSB inh: -16

How did O=C(CSc1nnc(Cn2c(=O)sc3ccccc32)n1-c1cccc(C(F)(F)F)c1)Nc1ccc2c(c1)OCCO2 do in these assays?
PriA SSB inh: -8

Results for CCOCCn1c(=NC(=O)C(C)C)sc2cc(NC(C)=O)ccc21 ?
PriA SSB inh: 37*

How did COCCNC(=O)c1csc(NC(=O)Nc2ccc(Cl)cc2)n1 do in these assays?
PriA SSB inh: -3

Results for O=[N+]([O-])c1cc(CN2CCOCC2)c2cccnc2c1O ?
PriA SSB inh: 92*

What do the screens show for `O=[N+]([O-])c1ccc(O)c(CSc2nnnn2-c2ccccc2)c1`?
PrP UTR inh: -22; UGM FP inh: 0; FadD28 binding: 3; PriA SSB inh: 99*; PrPC surface inh: -5; Rv3671c protease: -2

How did Cc1ccc(-c2cc(=O)[nH]c3ccccc23)cc1 do in these assays?
PrP UTR inh: -30; UGM FP inh: 0; FadD28 binding: -5; PriA SSB inh: 3; PrPC surface inh: 6; Rv3671c protease: 1

Results for O=[N+]([O-])c1ccc(Sc2cccc3cccnc23)c([N+](=O)[O-])c1 ?
PrP UTR inh: -7; UGM FP inh: 1; FadD28 binding: 0; PriA SSB inh: 87*; PrPC surface inh: 17; Rv3671c protease: -27

How did COP(=O)(OC)c1nc(-c2cccc3ccccc23)oc1N1CCCCC1 do in these assays?
PrP UTR inh: -38; UGM FP inh: -1; FadD28 binding: -1; PriA SSB inh: -10; PrPC surface inh: 3; Rv3671c protease: 2

How did O=c1oc2ccccc2c2oc3cc(O)c(O)cc3c12 do in these assays?
PrP UTR inh: -30; UGM FP inh: 3; FadD28 binding: -1; PriA SSB inh: -7; PrPC surface inh: -2; Rv3671c protease: -6

Results for CCCN1CCCc2cc(CCNC(=O)COc3ccccc3C)ccc21 ?
PriA SSB inh: 68*

Results for COc1cccc(N2CCN(c3nc(C)c(C)c(=O)[nH]3)CC2)c1 ?
PrP UTR inh: -40; UGM FP inh: -1; FadD28 binding: -4; PriA SSB inh: -23; PrPC surface inh: 10; Rv3671c protease: -8

Results for Cc1ccc(-c2nc(C)cc(OCC(=O)Nc3ccc4c(c3)OCO4)n2)cc1 ?
PriA SSB inh: 14

Results for CC(C)CC(=O)O/N=C1\C(=O)N(Cc2ccc(Cl)cc2)c2ccc([N+](=O)[O-])cc21 ?
UGM FP inh: 0; Rv3671c protease: 77*

How did CCOc1ccc(-c2ccc3nnc(SC)n3n2)cc1 do in these assays?
PriA SSB inh: -4

How did N#Cc1c(SCC(=O)Nc2nc3ccc(Br)cc3s2)sc2c(O)cc(=O)[nH]c12 do in these assays?
PrP UTR inh: -60; UGM FP inh: 0; FadD28 binding: 0; PriA SSB inh: 3; PrPC surface inh: 9; Rv3671c protease: -3

How did COc1ccc(Nc2cc(C)nc(Nc3ccc(NS(=O)(=O)c4cc(C(C)(C)C)ccc4OC)cc3)n2)cc1 do in these assays?
PriA SSB inh: 43*

Results for Cc1sc2ncnc(N3CCN(c4ccccc4C(F)(F)F)CC3)c2c1-c1ccc(F)cc1 ?
PriA SSB inh: -5

How did CCN1/C(=C\C=C\c2sc3ccccc3[n+]2CC)Sc2ccccc21 do in these assays?
PriA SSB inh: 56*

Results for COc1ccc(N=c2cc(-c3ccc(O)cc3)oc3ccccc23)cc1 ?
PrP UTR inh: -9; UGM FP inh: -7; FadD28 binding: 1; PriA SSB inh: 42*; PrPC surface inh: -8; Rv3671c protease: 9

How did CCCN1CCCc2cc(CCNC(=O)COc3ccc(Cl)cc3)ccc21 do in these assays?
PriA SSB inh: 73*

Results for O=C(NCC1CCCCC1)c1ccc(F)c(S(=O)(=O)N2CCOCC2)c1 ?
PrP UTR inh: -27; UGM FP inh: 0; FadD28 binding: 0; PriA SSB inh: 3; PrPC surface inh: 10; Rv3671c protease: 2

What do the screens show for `CCc1ccc(Nc2n[n+](-c3ccccc3)c(-c3ccc(OC)c(Br)c3)s2)cc1`?
PrP UTR inh: -9; UGM FP inh: 1; FadD28 binding: -3; PriA SSB inh: 56*; PrPC surface inh: 1; Rv3671c protease: -19
